± gives the standard deviation of the averaged measurements. Whole data set: some 1,900 compounds, median “CD40L-induced NF-kB luciferase activity, plate-corrected, relative to DMSO (0) and IKK inhibitor VII (-100) controls” near 0.032, cut for the lowest 2% near -26. For the sample, the lowest values were picked, then their nearest neighbours and some compounds at random.

These results are taken from the supplement of paper PMC3656093.

The subject of this experiment is BL2-NFkB-Luc. The experiment is described as follows: CD40L-induced NF-kB luciferase activity, plate-corrected, relative to DMSO (0) and IKK inhibitor VII (-100) controls (% normalized activity); higher = more NF-kB reporter activity (less inhibition). The settings on record: 9.4 µM; stimulus: tCD40L 64 ng/ml; 4.5 h. As for the experimental part:
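BL2 B cells with a stable NF-kB response-element luciferase reporter (BL2-NFkB-Luc), 384-well. Cells were pre-incubated with compound at 9.4 uM for 1 h at 37 C, then stimulated with 64 ng/ml trimerized CD40L for 4.5 h; luciferase was read with Steady-Glo. Signal was normalised per plate in Genedata (median DMSO neutral control = 0, median IKK inhibitor VII at 50 uM = -100) with Assay Median plate-pattern correction; duplicate plates.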
In the case of `O=C1CSC2N1CCNC21CCCCC1` (stereo not drawn), the “CD40L-induced NF-kB luciferase activity” value came out at -1.57 ± 5.5.
`CCCC[N+]1(C)[C@@H]2CC(OC(=O)[C@H](CO)c3ccccc3)C[C@H]1[C@@H]1O[C@@H]12` (stereo partly drawn): the “CD40L-induced NF-kB luciferase activity” value is -0.479 ± 2.2.
In the case of `CN1C2CCC1CC(OC(=O)c1ccc(Cl)cc1)C2` (stereo not drawn), the “CD40L-induced NF-kB luciferase activity” value was -2.24 ± 2.5.
As for `C[C@@H]1O[C@@H](O[C@H]2C[C@@H](O)[C@]3(CO)[C@H]4[C@H](O)C[C@]5(C)[C@@H](C6=CC(=O)OC6)CC[C@]5(O)[C@@H]4CC[C@]3(O)C2)[C@H](O)[C@H](O)[C@H]1O`, the “CD40L-induced NF-kB luciferase activity” value is -78.94 ± 0.33.
In the case of `CCC1(c2ccccc2)C(=O)N(COC)C(=O)N(COC)C1=O`, the “CD40L-induced NF-kB luciferase activity” value is -30.1 ± 1.2.
For `C[C@H]1OC[C@@H](C[N+](C)(C)C)O1`, the “CD40L-induced NF-kB luciferase activity” value stood at -0.99 ± 1.9.
Consider `CC[C@H]1CN2CCc3cc(OC)c(OC)cc3[C@@H]2C[C@@H]1C[C@H]1NCCc2cc(OC)c(OC)cc21`, for which the “CD40L-induced NF-kB luciferase activity” value was -93.93 ± 0.21.
Turning to `CC12CN3CC(C)(CN(C1)C3c1cccs1)C2O` (stereo not drawn), the “CD40L-induced NF-kB luciferase activity” value is -2.02 ± 2.9.
With `CN[C@H](C)[C@H](O)c1ccccc1`, the “CD40L-induced NF-kB luciferase activity” value is -2.12 ± 1.3.
In the case of `CN(C)[C@@H]1C(=O)C(C(N)=O)C(=O)[C@@]2(O)C(=O)C3C(=O)c4c(O)cccc4[C@@](C)(O)[C@H]3[C@H](O)[C@@H]12` (stereo partly drawn), the “CD40L-induced NF-kB luciferase activity” value was 0.102 ± 0.97.
For the molecule `CCCC(=O)OCC[N+](C)(C)C`, the “CD40L-induced NF-kB luciferase activity” value was -5.48 ± 4.7.
In the case of `CC12CC[C@H]3[C@@H](CCC4(O)C[C@H](O)CCC34C=NNC(=O)Cc3ccccc3)C1(O)CCC2C1=CC(=O)OC1` (stereo partly drawn), the “CD40L-induced NF-kB luciferase activity” value is -1.26 ± 0.48.
For `CC(C)C[C@H]1C(=O)N2CCC[C@H]2[C@]2(O)O[C@](NC(=O)[C@@H]3C=C4c5cccc6[nH]c(Br)c(c56)CC4N(C)C3)(C(C)C)C(=O)N12` (stereo partly drawn), the “CD40L-induced NF-kB luciferase activity” value is 3.22 ± 1.5.
On to `CC(C)C[C@H](NC(=O)[C@@H]1CCCN1C(=O)[C@@H](N)Cc1ccc(O)cc1)C(=O)NCC(N)=O`, for which the “CD40L-induced NF-kB luciferase activity” value is -28.7 ± 4.1.
To `Cc1ccc2c(c1)C1CN(C)CCC1N2C(=O)Nc1cccc(Cl)c1` (stereo not drawn) belongs -6.16 ± 2.1.
To `COc1ccc(CCN2CCC(Nc3nc4ccccc4n3Cc3ccc(F)cc3)CC2)cc1` belongs -4.18 ± 3.9; to `COc1cc([C@@H]2c3cc4c(cc3[C@H](O)[C@H]3COC(=O)[C@H]23)OCO4)cc(OC)c1OC`, -50.7 ± 3.
To `c1ccc2c(c1)[nH]c1cnccc12` belongs -5 ± 7.4.
`CN1[C@@H]2CC[C@H]1CC(OC(=O)C1C=Nc3ccccc31)C2` (stereo partly drawn): the “CD40L-induced NF-kB luciferase activity” value was -2.21 ± 6.7.
To `O=C1C=Cc2ccccc2C1=O` belongs 4.88 ± 5.5; to `CC(C)(C)NCC(O)c1cc(Cl)c(N)c(Cl)c1` (stereo not drawn), -3.51 ± 17.
In the case of `C[C@]12CCC(=O)C=C1CCC1C2CC[C@@]2(C)C1CC[C@@]2(O)CC#N` (stereo partly drawn), the “CD40L-induced NF-kB luciferase activity” value stood at -0.607 ± 3.7.
To `c1ccc2c3c([nH]c2c1)CNCC3` belongs -0.0865 ± 4.1; to `C[C@@H]1O[C@@H](O[C@H]2C[C@@H](O)[C@]3(CO)[C@H]4[C@H](O)C[C@]5(C)[C@@H](C6COC(=O)C6)CC[C@]5(O)[C@@H]4CC[C@]3(O)C2)[C@H](O)[C@H](O)[C@H]1O` (stereo partly drawn), 2.54 ± 3.8; to `COc1ccc(CN2CC3CC(C2)c2cccc(=O)n2C3)cc1OC` (stereo not drawn), -5.62 ± 3.4.
To `O=C1C(=O)c2ccccc2-c2ccccc21` belongs -94.61 ± 0.41; to `COc1ccc(OCC(=O)N2c3ccc(C)cc3C3CN(C)CCC32)cc1` (stereo not drawn), 0.261 ± 0.6; to `CCN(CC)C(=O)N[C@H]1C[C@@H]2c3cccc4[nH]cc(c34)C[C@H]2N(C)C1`, -15 ± 8.3.
